Measured values reported in PubChem BioAssay (NCI).
This is part of a sample that, as a whole, favours compounds with a hit. Of some 79,000 tested, about 15% had one in any assay. Active and inactive are the calls of the source. No stated cut-off is given here; in the data, active means growth inhibition above about 70%; inactive means the rest.

Key:
[1] = NCI Yeast Anticancer Drug Screen. Data for the wt1 strain (AID 149);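 further: 0% = growth of vehicle-treated wt1 cultures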; conditions: S. cerevisiae wt1 strain (SPY 50644) growth inhibition, active compounds read high
How it was run: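 Measured: growth of wt1 yeast under compound versus vehicle treatment, reported as inhibition.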

[2] = NCI Yeast Anticancer Drug Screen. Data for the rad50EPP+ strain (AID 151);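 further: 0% = growth of vehicle-treated control cultures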; conditions: S. cerevisiae rad50 mutant strain, active compounds read high
How it was run: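 Vehicle-normalised growth inhibition; rad50EPP+ yeast strain, altered in DNA damage repair, compound-treated.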

[3] = NCI Yeast Anticancer Drug Screen. Data for the mgt1 strain (AID 153); conditions: S. cerevisiae mgt1 mutant growth inhibition, active compounds read high
How it was run: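 Vehicle-normalized growth inhibition is determined in mgt1 yeast, a strain selected for a defined alteration in DNA repair or cell cycle control.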

[4] = NCI Yeast Anticancer Drug Screen. Data for the rad50 strain (AID 155);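 further: 0% = growth of vehicle-only cultures of the same strain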; conditions: S. cerevisiae rad50 strain growth inhibition, active compounds read high
How it was run: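 Growth of the mutant yeast was measured after compound exposure and referenced to vehicle-treated cultures.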

[5] = NCI Yeast Anticancer Drug Screen. Data for the mec2-1 strain (AID 157); conditions: S. cerevisiae mec2-1 strain, active compounds read high
How it was run: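 Mutant yeast (mec2-1) grown with compound; growth inhibition relative to vehicle control reported.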

[6] = NCI Yeast Anticancer Drug Screen. Data for the rad14 strain (AID 159);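 further: 0% = growth of vehicle-treated control cultures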; conditions: S. cerevisiae rad14 strain growth inhibition, active compounds read high
How it was run: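 Here, inhibition of yeast growth was measured after compound exposure, using a strain with a genetic defect in DNA damage repair and vehicle-treated cultures as the reference.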

[7] = NCI Yeast Anticancer Drug Screen. Data for the sgs1 mgt1 strain (AID 161);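 further: 0% = growth of cultures given vehicle only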; conditions: S. cerevisiae sgs1 mgt1 strain, active compounds read high
How it was run: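 Growth of a repair-deficient yeast mutant was monitored after compound treatment and expressed as inhibition relative to vehicle-treated cultures.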

[8] = NCI Yeast Anticancer Drug Screen. Data for the CLN2oe strain (AID 163);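 further: 0% = growth of vehicle-only control cultures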; conditions: S. cerevisiae CLN2oe strain, active compounds read high
How it was run: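 Compounds are applied to yeast harbouring a defined cell-cycle control change; reduced growth compared with vehicle-treated controls gives the value.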

[9] = NCI Yeast Anticancer Drug Screen. Data for the bub3 strain (AID 167); conditions: S. cerevisiae bub3 mutant strain, active compounds read high
How it was run: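 Whole-cell yeast assay. The mutant strain was incubated with compounds, and growth inhibition was determined by comparison with vehicle-treated cells.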

[10] = NCI Yeast Anticancer Drug Screen. Data for the wt2 strain (AID 169);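 further: 0% = growth of vehicle-treated yeast cultures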; conditions: S. cerevisiae wt2 strain growth inhibition, active compounds read high
How it was run: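 Against vehicle-treated controls, the growth of yeast exposed to each compound was compared, and the inhibition was recorded.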

[11] = NCI Yeast Anticancer Drug Screen. Data for the mlh1 strain (AID 171);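 further: 0% = growth of vehicle-treated control cultures of the same strain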; conditions: S. cerevisiae mlh1 strain growth inhibition, active compounds read high
How it was run: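 Measured: yeast growth. Reference: vehicle-treated controls. Organism: strain with a defined alteration affecting DNA damage repair or cell cycle control, treated with compound.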

[12] = NCI Yeast Anticancer Drug Screen. Data for the sgs1 strain (AID 173);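 further: 0% = growth of vehicle-only control cultures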; conditions: S. cerevisiae sgs1 mutant, active compounds read high
How it was run: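 Each compound was added to cultures of the altered yeast strain. Growth was recorded, and inhibition was derived by comparison with vehicle controls.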

[13] = NCI Yeast Anticancer Drug Screen. Data for the mlh1 rad18 strain (AID 175); conditions: S. cerevisiae mlh1 rad18 strain growth inhibition, active compounds read high
How it was run: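 Genetically defined yeast (DNA repair-deficient) exposed to compounds; growth inhibition determined relative to vehicle.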

[14] = NCI Yeast Anticancer Drug Screen. Data for the rad18 strain (AID 177); conditions: S. cerevisiae rad18 mutant growth inhibition, active compounds read high
How it was run: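 Vehicle-treated cultures served as the baseline for scoring compound-induced growth inhibition in DNA-repair-mutant yeast.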

[15] = NCI Yeast Anticancer Drug Screen. Data for the cln2 rad14 strain (AID 165);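 further: 0% = growth equal to vehicle treated cultures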; conditions: S. cerevisiae cln2 rad14 strain, active compounds read high
How it was run: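 Readout is yeast growth inhibition versus vehicle-treated controls, using a strain with cln2 and rad14 alterations exposed to compound.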

[16] = at 5.0 µM (retest, dose inferred, filed as 0.5)
[17] = at 50.0 µM (retest, dose inferred, filed as 5.0)

Measured: growth inhibition

O=C1c2c(O)cccc2-c2nn(CCNCCO)c3ccc(NCCNCCO)c1c23
active: [2]; at 100.0 µM 77% | [4]; at 11.0 µM 74% | [4]; at 33.0 µM 85% | [4]; [17] 79% | [4]; at 50.0 µM 76.9% | [4]; at 100.0 µM 87%
inactive: [1]; at 1.2 µM 8% | [1]; at 3.7 µM -2% | [1]; at 11.0 µM 11% | [1]; at 33.0 µM 2% | [1]; at 100.0 µM -4% | [2]; at 1.2 µM 15% | [2]; at 3.7 µM 19% | [2]; at 11.0 µM 39% | [2]; at 33.0 µM 54% | [3]; at 1.2 µM 16% | [3]; at 3.7 µM 11% | [3]; at 11.0 µM -3% | [3]; at 33.0 µM -10% | [3]; at 100.0 µM 2% | [4]; at 1.2 µM 26% | [4]; at 3.7 µM 42% | [4]; [16] 27% | [5]; at 1.2 µM 42% | [5]; at 3.7 µM 29% | [5]; [16] -25% | [5]; at 11.0 µM 40% | [5]; at 33.0 µM 10% | [5]; [17] -14% | [5]; at 50.0 µM 20.4% | [5]; at 100.0 µM 39% | [6]; at 1.2 µM -3% | [6]; at 3.7 µM -2% | [6]; at 11.0 µM -21% | [6]; at 33.0 µM -13% | [6]; at 100.0 µM 2% | [7]; [16] 1% | [7]; [17] -2% | [7]; at 50.0 µM 7% | [8]; at 1.2 µM 26% | [8]; at 3.7 µM 22% | [8]; at 11.0 µM 21% | [8]; at 33.0 µM 5% | [8]; at 100.0 µM 18% | [9]; at 1.2 µM 1% | [9]; at 3.7 µM -9% | [9]; [16] -24% | [9]; at 11.0 µM -15% | [9]; at 33.0 µM -30% | [9]; [17] -13% | [9]; at 50.0 µM -19.2% | [9]; at 100.0 µM -26% | [10]; at 1.2 µM -46% | [10]; at 3.7 µM -27% | [10]; at 11.0 µM -41% | [10]; at 33.0 µM -53% | [10]; at 100.0 µM -42% | [11]; at 1.2 µM 29% | [11]; at 3.7 µM 7% | [11]; at 11.0 µM 15% | [11]; at 33.0 µM 13% | [11]; at 100.0 µM 21% | [12]; at 1.2 µM 7% | [12]; at 3.7 µM 5% | [12]; at 11.0 µM 7% | [12]; at 33.0 µM 11% | [12]; at 100.0 µM 28% | [13]; [16] -6% | [13]; [17] -7% | [14]; at 1.2 µM 13% | [14]; at 3.7 µM 15% | [14]; at 11.0 µM -2% | [14]; at 33.0 µM 9% | [14]; at 100.0 µM 0%

NP1(Oc2ccc(F)cc2)=NP(N)(Oc2ccc(F)cc2)=NP(Oc2ccc(F)cc2)(Oc2ccc(F)cc2)=N1 (centres undefined)
active: [4]; at 11.0 µM 95% | [4]; at 33.0 µM 96% | [4]; at 50.0 µM 94.8% | [4]; at 100.0 µM 96% | [5]; at 50.0 µM 84.7% | [5]; at 100.0 µM 94% | [6]; at 100.0 µM 88% | [15]; at 50.0 µM 97% | [9]; at 50.0 µM 87.5% | [9]; at 100.0 µM 96% | [11]; at 100.0 µM 84% | [13]; [17] 86% | [13]; at 50.0 µM 88.2% | [14]; at 33.0 µM 83% | [14]; at 100.0 µM 97%
inactive: [1]; at 1.2 µM -2% | [1]; at 3.7 µM 0% | [1]; at 11.0 µM 20% | [1]; at 33.0 µM 41% | [1]; at 100.0 µM 48% | [2]; at 1.2 µM -6% | [2]; at 3.7 µM -2% | [2]; at 11.0 µM 2% | [2]; at 33.0 µM 4% | [2]; at 100.0 µM 1% | [4]; at 1.2 µM 4% | [4]; at 3.7 µM 5% | [4]; [16] 21% | [4]; [17] 64% | [5]; at 1.2 µM 1% | [5]; at 3.7 µM 3% | [5]; [16] 12% | [5]; at 11.0 µM 26% | [5]; at 33.0 µM 28% | [5]; [17] 19% | [6]; at 1.2 µM -2% | [6]; at 3.7 µM 1% | [6]; at 11.0 µM 6% | [6]; at 33.0 µM 15% | [15]; [16] 5% | [15]; [17] 54% | [9]; at 1.2 µM 1% | [9]; at 3.7 µM -1% | [9]; [16] 8% | [9]; at 11.0 µM 53% | [9]; at 33.0 µM 23% | [9]; [17] 35% | [10]; at 1.2 µM 0% | [10]; at 3.7 µM 7% | [10]; at 11.0 µM -1% | [10]; at 33.0 µM 22% | [10]; at 100.0 µM 50% | [11]; at 1.2 µM 0% | [11]; at 3.7 µM -2% | [11]; at 11.0 µM 1% | [11]; at 33.0 µM 15% | [13]; [16] 17% | [14]; at 1.2 µM -1% | [14]; at 3.7 µM 14% | [14]; at 11.0 µM 63%
